Measured values as given in PubChem BioAssay AID1159580 (chemical genetic matrix, 2015).
Values joined by “and” are separate entries in the source; they are usually repeats but may differ in a detail not shown here. Equal entries are not always repeated. About 2,000 (36%) of roughly 5,500 compounds were called active. Not shown: some 18% with an inconclusive outcome. No stated cut-off is given here; in the data, active means normalized growth mostly below about 0.91 (no sharp cut-off); inconclusive means no clear call, values can overlap the other calls; inactive means mostly above about 0.92. Some of the results follow.

Test: chemical genetic growth profiling, strain panel (AID 1159580);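 further: tested at 20 µM; growth read once vehicle control cultures reached saturation at 30 °C; 1 = growth at the plate median or of vehicle wells; lower values mean less growth of the strain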
Conditions: S. cerevisiae deletion strains, growth OD
[1] = locus YAL013W, strain DEP1, active compounds read low
[2] = locus YMR263W, strain SAP30, active compounds read low

Measured: normalized growth

OC[C@H]1O[C@@H](n2cnc3c(NC4CCCC4)ncnc32)C(O)[C@H]1O (stereo partly specified)
inactive: [1] 0.994 | locus YAL040C, strain CLN3, active compounds read low 0.989 | locus YER002W, strain NOP16, active compounds read low 1.03 | locus YJR075W, strain HOC1, active compounds read low 1.01 | [2] 1.03 | locus YNL128W, strain TEP1, active compounds read low 1 | locus YNL175C, strain NOP13, active compounds read low 1.03 | locus YNL197C, strain WHI3, active compounds read low 1.04 | locus YNL224C, strain SQS1, active compounds read low 1 | locus YOR083W, strain WHI5 (second series), active compounds read low 1.03 | locus YPL055C, strain LGE1, active compounds read low 1.01

CC(=O)O[C@@H]1CC2C(C)(CC[C@H](O)C2(C)C)C2CC[C@]3(C)C(=CC(=O)O[C@H]3c3ccoc3)C21C (stereo partly specified)
inactive: [1] 0.999 | locus YAL021C, strain ccr4, active compounds read low 0.995 | locus YAL026C, strain drs2, active compounds read low 1 | locus YAL030W, strain snc1, active compounds read low 0.998 | locus YBL061C, strain skt5, active compounds read low 1.02 | locus YBR009C, strain hhf1, active compounds read low 1.02 | locus YBR021W, strain FUR4, active compounds read low 0.868 | locus YBR023C, strain chs3, active compounds read low 1 | locus YBR171W, strain sec66, active compounds read low 1 | locus YBR229C, strain ROT2, active compounds read low 1 | locus YBR231C, strain swc5, active compounds read low 1 | locus YBR279W, strain paf1, active compounds read low 1 | locus YCL011C, strain gbp2, active compounds read low 0.995 | locus YCL016C, strain dcc1, active compounds read low 1 | locus YCL029C, strain bik1, active compounds read low 0.999 | locus YCL061C, strain MRC1, active compounds read low 0.999 | locus YCL069W, strain vba3, active compounds read low 1.02 | locus YCR088W, strain abp1, active compounds read low 1 | locus YDL005C, strain med2, active compounds read low 0.986 | locus YDL035C, strain GPR1, active compounds read low 1.02 | locus YDL040C, strain nat1, active compounds read low 1 | locus YDL074C, strain BRE1, active compounds read low 1.02 | locus YDL101C, strain DUN1, active compounds read low 1 | locus YDL134C, strain PPH21, active compounds read low 0.984 | locus YDL185W, strain tfp1, active compounds read low 1 | locus YDL192W, strain arf1, active compounds read low 1 | locus YDR001C, strain nth1, active compounds read low 1 | locus YDR069C, strain doa4, active compounds read low 1.02 | locus YDR101C, strain arx1, active compounds read low 0.994 | locus YDR137W, strain rgp1, active compounds read low 0.988 | locus YDR150W, strain NUM1, active compounds read low 1.01 | locus YDR159W, strain sac3, active compounds read low 1.01 | locus YDR162C, strain NBP2, active compounds read low 1 | locus YDR195W, strain ref2 0.992 | locus YDR297W, strain sur2, active compounds read low 1 | locus YDR318W, strain mcm21, active compounds read low 0.993 | locus YDR334W, strain swr1, active compounds read low 1 | locus YDR335W, strain msn5, active compounds read low 1.02 | locus YDR388W, active compounds read low 0.996 | locus YDR392W, strain spt3, active compounds read low 0.952 | locus YDR502C, strain sam2, active compounds read low 0.975 | locus YEL003W, strain gim4, active compounds read low 1.02 | locus YEL037C, strain rad23, active compounds read low 1.01 | locus YEL061C, strain CIN8 (second series), active compounds read low 1.01 | locus YEL061C, strain CIN8, active compounds read low 1 | locus YER015W, strain faa2, active compounds read low 1 | locus YER016W, strain bim1, active compounds read low 0.99 | locus YER110C, active compounds read low 0.987 | locus YER111C, strain swi4, active compounds read low 0.998 | locus YER155C, strain BEM2 (second series), active compounds read low 1 | locus YER155C, strain BEM2, active compounds read low 0.993 | locus YER167W, strain BCK2, active compounds read low 1.01 | locus YFR010W, strain ubp6, active compounds read low 1.01 | locus YGL078C, strain dbp3, active compounds read low 0.993 | locus YGL086W, strain mad1, active compounds read low 0.996 | locus YGL167C, strain pmr1, active compounds read low 0.999 | locus YGL173C, strain kem1, active compounds read low 1.01 | locus YGL227W, strain vid30, active compounds read low 0.994 | locus YGL240W, strain doc1, active compounds read low 0.99 | locus YGL248W, strain PDE1, active compounds read low 1 | locus YGL253W, strain hxk2, active compounds read low 0.997 | locus YGR078C, strain PAC10, active compounds read low 0.995 | locus YGR135W, strain pre9, active compounds read low 0.959 | locus YGR229C, strain SMI1, active compounds read low 0.971 | locus YGR252W, strain gcn5, active compounds read low 0.946 | locus YHR013C, strain ard1, active compounds read low 0.983 | locus YHR027C, strain rpn1, active compounds read low 1.02 | locus YHR030C, strain SLT2, active compounds read low 0.996 | locus YHR079C, strain IRE1 (second series), active compounds read low 0.986 | locus YHR079C, strain IRE1, active compounds read low 0.994 | locus YHR094C, strain hxt1, active compounds read low 0.984 | locus YHR129C, strain ARP1, active compounds read low 1.01 | locus YHR142W, strain chs7, active compounds read low 1 | locus YHR200W, strain rpn10, active compounds read low 0.995 | locus YIL066C, strain RNR3, active compounds read low 1.02 | locus YIL073C, strain SPO22, active compounds read low 1.02 | locus YIL125W, strain kgd1, active compounds read low 0.992 | locus YIR030C, strain dcg1, active compounds read low 0.993 | locus YJL092W, strain hpr5, active compounds read low 1.01 | locus YJL095W, strain BCK1 (second series), active compounds read low 1.01 | locus YJL095W, strain BCK1, active compounds read low 1 and 0.986 | locus YJL115W, strain asf1, active compounds read low 0.994 | locus YJL129C, strain trk1, active compounds read low 0.99 | locus YJL134W, strain LCB3, active compounds read low 1 | locus YJL154C, strain vps35, active compounds read low 0.996 | locus YJL164C, strain tpk1, active compounds read low 1 | locus YJL166W, strain qcr8, active compounds read low 1 | locus YJL168C, strain set2, active compounds read low 0.994 | locus YJL187C, strain SWE1 (second series), active compounds read low 1 | locus YJR043C, strain POL32, active compounds read low 1.05 | locus YJR066W, strain TOR1, active compounds read low 0.886 | locus YKL009W, strain mrt4, active compounds read low 0.985 | locus YKL068W, active compounds read low 0.997 | locus YKL085W, strain MDH1 (second series), active compounds read low 0.99 | locus YKL085W, strain MDH1, active compounds read low 0.99 | locus YKL160W, strain elf1, active compounds read low 0.991 | locus YKR001C, strain vps1, active compounds read low 0.978 | locus YKR026C, strain gcn3, active compounds read low 0.995 | locus YKR091W, strain srl3, active compounds read low 0.998 | locus YLL001W, strain dnm1, active compounds read low 0.993 | locus YLL026W, active compounds read low 0.989 | locus YLL041C, strain sdh2, active compounds read low 0.989 | locus YLR027C, strain aat2, active compounds read low 1.01 | locus YLR039C, strain RIC1, active compounds read low 1.05 | locus YLR058C, strain SHM2, active compounds read low 1 | locus YLR102C, strain apc9, active compounds read low 0.99 | locus YLR113W, strain HOG1, active compounds read low 1.04 | locus YLR221C, strain rsa3, active compounds read low 1 | locus YLR258W, strain gsy2, active compounds read low 1.01 | locus YLR262C, strain YPT6 (second series), active compounds read low 1.01 | locus YLR262C, strain YPT6, active compounds read low 1.03 | locus YLR268W, strain sec22, active compounds read low 0.988 | locus YLR320W, strain mms22, active compounds read low 0.992 | locus YLR342W, strain FKS1, active compounds read low 0.994 | locus YLR357W, strain rsc2, active compounds read low 0.984 | locus YLR370C, strain arc18, active compounds read low 0.998 | locus YLR371W, strain rom2, active compounds read low 1 | locus YLR384C, strain iki3, active compounds read low 0.978 | locus YLR418C, strain cdc73, active compounds read low 0.948 | locus YML016C, strain PPZ1, active compounds read low 1.01 | locus YML032C, strain rad52, active compounds read low 0.984 | locus YML120C, strain ndi1, active compounds read low 1 | locus YML124C, strain tub3, active compounds read low 0.985 | locus YMR058W, strain fet3, active compounds read low 1.01 | locus YMR078C, strain ctf18, active compounds read low 0.996 | locus YMR125W, strain sto1, active compounds read low 1.02 | locus YMR129W, active compounds read low 0.989 | locus YMR205C, strain PFK2, active compounds read low 0.995 | locus YMR223W, strain ubp8, active compounds read low 0.99 | locus YMR231W, strain pep5, active compounds read low 1 | [2] 0.998 | locus YMR307W, strain GAS1, active compounds read low 1.08 | locus YNL067W, strain RPL9B, active compounds read low 0.989 | locus YNL071W, strain lat1, active compounds read low 1.01 | locus YNL153C, strain GIM3, active compounds read low 1.01 | locus YNL183C, strain NPR1, active compounds read low 0.935 | locus YNL209W, strain ssb2, active compounds read low 0.994 | locus YNL233W, strain BNI4, active compounds read low 0.991 | locus YNL248C, strain rpa49, active compounds read low 0.975 | locus YNL250W, strain rad50, active compounds read low 0.989 | locus YNL271C, strain bni1, active compounds read low 1 | locus YNL298W, strain CLA4, active compounds read low 0.985 | locus YNL307C, strain MCK1, active compounds read low 0.98 | locus YNL322C, strain KRE1 (second series), active compounds read low 0.971 | locus YNL322C, strain KRE1, active compounds read low 1.01 | locus YNR049C, strain mso1, active compounds read low 0.993 | locus YNR052C, strain pop2, active compounds read low 0.991 | locus YOL012C, strain htz1 0.837 | locus YOL147C, strain pex11, active compounds read low 0.983 | locus YOR001W, strain rrp6, active compounds read low 1.01 | locus YOR061W, strain CKA2, active compounds read low 1 | locus YOR069W, strain VPS5, active compounds read low 1 | locus YOR070C, strain gyp1, active compounds read low 0.993 | locus YOR080W, strain dia2, active compounds read low 0.99 | locus YOR083W, strain WHI5, active compounds read low 0.988 | locus YOR106W, strain vam3, active compounds read low 1 | locus YOR136W, strain idh2, active compounds read low 0.989 | locus YOR144C, strain elg1, active compounds read low 0.991 | locus YOR184W, strain ser1, active compounds read low 0.992 | locus YOR231W, strain MKK1, active compounds read low 0.958 | locus YOR265W, strain rbl2, active compounds read low 1.02 | locus YOR270C, strain vph1, active compounds read low 0.965 | locus YOR290C, strain snf2, active compounds read low 0.993 | locus YOR316C, strain cot1, active compounds read low 0.989 | locus YPL051W, strain arl3, active compounds read low 0.974 | locus YPL078C, strain atp4, active compounds read low 0.988 | locus YPL106C, strain sse1, active compounds read low 0.996 | locus YPL240C, strain hsp82, active compounds read low 1 | locus YPL241C, strain CIN2, active compounds read low 1 | locus YPL256C, strain CLN2, active compounds read low 0.991 | locus YPR119W, strain clb2, active compounds read low 0.994 | locus YPR141C, strain kar3, active compounds read low 0.987 | locus YPR163C, strain tif3, active compounds read low 0.98 | locus YPR167C, strain met16, active compounds read low 0.979 | strain wtn01, active compounds read low 0.995
